# Measurements as given in publication PMC7862700, “An all-to-all approach to the identification of sequence-specific readers for epigenetic DNA modifications on cytosine”.
# Assays:
# Assay in all cases: DAPPL (digital affinity profiling via proximity ligation, sequencing); 10 mM Tris-HCl pH 7.5, 50 mM NaCl, 1 mM DTT, 4% glycerol, room temperature, 30 min; GST-TFs on glutathione beads, 16-mer random dsDNA library, 0.1% formaldehyde crosslink after washing; high values mean tight binding
# [1] = molecular target: T1, FEV (Homo sapiens, UniProt Q99581 1-238); conditions: protein: recombinant; tags: N-terminal GST; dsDNA, one strand shown
# T1 sequence: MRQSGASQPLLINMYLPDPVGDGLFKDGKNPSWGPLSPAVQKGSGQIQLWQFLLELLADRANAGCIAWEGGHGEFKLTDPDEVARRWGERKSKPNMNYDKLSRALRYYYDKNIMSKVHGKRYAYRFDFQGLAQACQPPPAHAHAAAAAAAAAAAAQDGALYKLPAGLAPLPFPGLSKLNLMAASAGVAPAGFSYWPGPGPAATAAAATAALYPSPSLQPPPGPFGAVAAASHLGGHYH
# Summary of the method: (§1)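 After expression in yeast as GST fusions, human transcription factors were bound to glutathione beads, DNA-barcoded and mixed with a tag-only sample. The pools were incubated with 200 nmole of a 16-mer random double-stranded DNA library in Tris/NaCl/DTT/glycerol buffer (30 min, room temperature), washed and crosslinked with 0.1% formaldehyde. Proximity ligation with BsaI/T4 ligase ran for 1 h at 37 °C, before PCR amplification and sequencing on an Illumina NextSeq500. Binding signal is a hexamer's read frequency for a factor divided by its frequency for the tag-only sample.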
# [2] = molecular target: ETV5 (Homo sapiens, UniProt P41161 1-510); conditions: protein: recombinant; tags: N-terminal GST; dsDNA, one strand shown
# ETV5, sequence (P41161 whole entry): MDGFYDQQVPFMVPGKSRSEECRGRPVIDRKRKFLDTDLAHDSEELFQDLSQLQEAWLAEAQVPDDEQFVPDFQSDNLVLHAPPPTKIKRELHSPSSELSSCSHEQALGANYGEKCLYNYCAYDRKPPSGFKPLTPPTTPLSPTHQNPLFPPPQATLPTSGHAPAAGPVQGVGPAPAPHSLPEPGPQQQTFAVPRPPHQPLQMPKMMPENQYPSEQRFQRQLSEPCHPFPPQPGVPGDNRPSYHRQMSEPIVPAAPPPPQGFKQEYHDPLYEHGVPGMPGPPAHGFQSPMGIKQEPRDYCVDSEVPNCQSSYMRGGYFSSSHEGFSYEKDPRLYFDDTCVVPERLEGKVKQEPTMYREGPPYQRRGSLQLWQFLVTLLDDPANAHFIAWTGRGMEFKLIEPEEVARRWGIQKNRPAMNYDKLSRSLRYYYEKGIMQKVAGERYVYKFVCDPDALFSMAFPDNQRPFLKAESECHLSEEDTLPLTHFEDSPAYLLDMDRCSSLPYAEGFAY
# Summary of the method: as §1
# [3] = molecular target: HSF1 (Homo sapiens, UniProt Q00613 1-529); conditions: protein: recombinant; tags: N-terminal GST; chain copies: 3; dsDNA, one strand shown
# HSF1, sequence (Q00613 whole entry): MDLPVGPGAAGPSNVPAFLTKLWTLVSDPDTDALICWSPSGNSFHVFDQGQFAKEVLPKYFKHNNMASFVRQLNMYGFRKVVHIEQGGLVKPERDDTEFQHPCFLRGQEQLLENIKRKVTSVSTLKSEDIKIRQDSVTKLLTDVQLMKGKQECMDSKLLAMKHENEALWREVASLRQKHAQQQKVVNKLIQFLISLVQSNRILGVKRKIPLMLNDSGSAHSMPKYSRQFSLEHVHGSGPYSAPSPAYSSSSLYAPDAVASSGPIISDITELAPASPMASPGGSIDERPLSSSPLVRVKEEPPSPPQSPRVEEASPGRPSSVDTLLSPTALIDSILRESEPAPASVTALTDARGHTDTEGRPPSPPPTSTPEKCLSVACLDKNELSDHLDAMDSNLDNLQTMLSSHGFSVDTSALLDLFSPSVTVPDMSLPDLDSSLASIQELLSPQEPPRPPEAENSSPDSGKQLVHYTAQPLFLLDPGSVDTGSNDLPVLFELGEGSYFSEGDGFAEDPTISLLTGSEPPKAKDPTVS
# Summary of the method: as §1
# [4] = molecular target: T2, SPIC (Homo sapiens, UniProt Q8N5J4 1-248); conditions: protein: recombinant; tags: N-terminal GST; dsDNA, one strand shown
# T2 sequence: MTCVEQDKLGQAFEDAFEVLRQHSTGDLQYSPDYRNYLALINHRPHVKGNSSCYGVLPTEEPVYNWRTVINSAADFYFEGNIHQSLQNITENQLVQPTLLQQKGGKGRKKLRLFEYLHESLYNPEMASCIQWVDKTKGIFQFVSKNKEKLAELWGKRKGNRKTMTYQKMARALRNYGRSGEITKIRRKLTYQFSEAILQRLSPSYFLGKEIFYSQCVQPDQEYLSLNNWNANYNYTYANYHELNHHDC
# Summary of the method: as §1
# [5] = molecular target: ELF4 (Homo sapiens, UniProt Q99607 1-663); conditions: protein: recombinant; tags: N-terminal GST; dsDNA, one strand shown
# ELF4, sequence (Q99607 whole entry): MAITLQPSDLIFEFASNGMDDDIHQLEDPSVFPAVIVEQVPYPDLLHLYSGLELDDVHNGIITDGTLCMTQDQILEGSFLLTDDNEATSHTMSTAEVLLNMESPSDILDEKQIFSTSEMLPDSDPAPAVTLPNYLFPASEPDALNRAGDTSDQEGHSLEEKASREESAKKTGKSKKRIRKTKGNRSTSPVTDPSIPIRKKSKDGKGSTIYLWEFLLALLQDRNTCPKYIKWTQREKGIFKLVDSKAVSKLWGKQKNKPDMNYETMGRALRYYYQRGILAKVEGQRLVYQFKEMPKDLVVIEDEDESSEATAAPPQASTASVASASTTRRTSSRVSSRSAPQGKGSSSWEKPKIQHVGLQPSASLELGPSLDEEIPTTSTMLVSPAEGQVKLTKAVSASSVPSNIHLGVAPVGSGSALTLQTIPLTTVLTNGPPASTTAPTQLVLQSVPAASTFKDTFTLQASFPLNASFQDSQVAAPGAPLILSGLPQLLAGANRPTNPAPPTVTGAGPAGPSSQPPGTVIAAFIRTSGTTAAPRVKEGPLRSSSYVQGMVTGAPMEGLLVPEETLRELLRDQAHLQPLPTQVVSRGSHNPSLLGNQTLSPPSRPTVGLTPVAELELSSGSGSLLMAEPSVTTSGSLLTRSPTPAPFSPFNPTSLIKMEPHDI
# Summary of the method: as §1
# [6] = molecular target: T3, ELK4 (Homo sapiens, UniProt P28324-2 1-405); conditions: protein: recombinant; tags: N-terminal GST; dsDNA, one strand shown
# T3 sequence: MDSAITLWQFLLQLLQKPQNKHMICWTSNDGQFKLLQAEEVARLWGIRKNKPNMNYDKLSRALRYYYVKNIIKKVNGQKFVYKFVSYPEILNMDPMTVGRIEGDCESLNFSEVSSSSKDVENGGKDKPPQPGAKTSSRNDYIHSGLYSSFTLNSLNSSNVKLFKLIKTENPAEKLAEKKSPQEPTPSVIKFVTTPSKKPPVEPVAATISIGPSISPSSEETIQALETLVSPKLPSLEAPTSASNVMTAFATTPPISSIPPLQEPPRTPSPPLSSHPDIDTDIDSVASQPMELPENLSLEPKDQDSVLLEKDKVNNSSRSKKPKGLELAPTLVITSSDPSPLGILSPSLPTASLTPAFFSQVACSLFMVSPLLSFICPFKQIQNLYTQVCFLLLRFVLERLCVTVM
# Summary of the method: as §1
# [7] = molecular target: T4, ETV2 (Homo sapiens, UniProt O00321 1-342); conditions: protein: recombinant; tags: N-terminal GST; dsDNA, one strand shown
# T4 sequence: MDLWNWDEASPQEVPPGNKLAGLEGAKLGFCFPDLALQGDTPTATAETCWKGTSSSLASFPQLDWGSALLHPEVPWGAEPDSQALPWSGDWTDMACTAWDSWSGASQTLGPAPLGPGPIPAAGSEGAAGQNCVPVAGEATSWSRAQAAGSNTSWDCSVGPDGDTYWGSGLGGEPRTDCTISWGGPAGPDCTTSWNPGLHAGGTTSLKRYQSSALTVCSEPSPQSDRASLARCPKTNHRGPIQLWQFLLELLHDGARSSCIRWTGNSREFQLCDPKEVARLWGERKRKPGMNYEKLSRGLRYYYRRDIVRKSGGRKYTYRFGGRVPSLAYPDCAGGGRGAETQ
# Summary of the method: as §1
# [8] = molecular target: T5, ELF3 (Homo sapiens, UniProt P78545 1-371); conditions: protein: recombinant; tags: N-terminal GST; dsDNA, one strand shown
# T5 sequence: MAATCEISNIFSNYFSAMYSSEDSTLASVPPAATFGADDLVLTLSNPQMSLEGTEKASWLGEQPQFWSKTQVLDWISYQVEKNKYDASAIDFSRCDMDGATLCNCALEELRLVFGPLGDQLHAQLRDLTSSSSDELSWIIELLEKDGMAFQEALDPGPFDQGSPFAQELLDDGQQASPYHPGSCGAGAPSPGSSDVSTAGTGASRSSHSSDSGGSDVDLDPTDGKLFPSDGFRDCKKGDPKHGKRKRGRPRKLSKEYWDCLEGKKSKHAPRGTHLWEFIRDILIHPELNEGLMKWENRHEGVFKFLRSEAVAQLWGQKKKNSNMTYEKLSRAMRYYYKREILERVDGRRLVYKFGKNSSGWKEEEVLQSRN
# Summary of the method: as §1
# [9] = molecular target: CRX (Homo sapiens, UniProt O43186 1-299); conditions: protein: recombinant; tags: N-terminal GST; dsDNA, one strand shown
# CRX, sequence (O43186 whole entry): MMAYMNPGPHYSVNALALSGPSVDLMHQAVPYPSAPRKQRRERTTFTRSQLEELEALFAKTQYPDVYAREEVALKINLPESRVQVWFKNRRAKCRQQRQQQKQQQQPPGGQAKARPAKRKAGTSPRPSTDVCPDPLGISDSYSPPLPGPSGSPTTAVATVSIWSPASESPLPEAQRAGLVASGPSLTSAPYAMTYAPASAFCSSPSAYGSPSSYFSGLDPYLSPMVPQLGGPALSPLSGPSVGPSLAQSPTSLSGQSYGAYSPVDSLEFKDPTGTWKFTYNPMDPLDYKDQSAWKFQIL
# Summary of the method: as §1
# [10] = molecular target: ETV1 (Homo sapiens, UniProt P50549 1-477); conditions: protein: recombinant; tags: N-terminal GST; dsDNA, one strand shown
# ETV1, sequence (P50549 whole entry): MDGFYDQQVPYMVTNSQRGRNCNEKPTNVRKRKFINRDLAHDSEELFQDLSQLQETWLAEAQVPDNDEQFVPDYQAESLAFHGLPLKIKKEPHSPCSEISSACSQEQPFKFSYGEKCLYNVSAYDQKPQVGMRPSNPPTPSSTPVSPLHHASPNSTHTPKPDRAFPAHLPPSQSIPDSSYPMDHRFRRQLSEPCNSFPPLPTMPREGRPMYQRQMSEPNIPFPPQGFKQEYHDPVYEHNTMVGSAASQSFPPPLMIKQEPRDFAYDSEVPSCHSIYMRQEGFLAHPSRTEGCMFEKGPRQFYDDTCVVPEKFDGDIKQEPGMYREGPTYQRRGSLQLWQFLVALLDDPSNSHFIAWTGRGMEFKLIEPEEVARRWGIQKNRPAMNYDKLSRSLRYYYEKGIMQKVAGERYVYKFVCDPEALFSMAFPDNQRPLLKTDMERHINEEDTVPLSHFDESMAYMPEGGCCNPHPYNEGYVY
# Summary of the method: as §1
# [11] = molecular target: T6, ERF (Homo sapiens, UniProt P50548 1-548); conditions: protein: recombinant; tags: N-terminal GST; dsDNA, one strand shown
# T6 sequence: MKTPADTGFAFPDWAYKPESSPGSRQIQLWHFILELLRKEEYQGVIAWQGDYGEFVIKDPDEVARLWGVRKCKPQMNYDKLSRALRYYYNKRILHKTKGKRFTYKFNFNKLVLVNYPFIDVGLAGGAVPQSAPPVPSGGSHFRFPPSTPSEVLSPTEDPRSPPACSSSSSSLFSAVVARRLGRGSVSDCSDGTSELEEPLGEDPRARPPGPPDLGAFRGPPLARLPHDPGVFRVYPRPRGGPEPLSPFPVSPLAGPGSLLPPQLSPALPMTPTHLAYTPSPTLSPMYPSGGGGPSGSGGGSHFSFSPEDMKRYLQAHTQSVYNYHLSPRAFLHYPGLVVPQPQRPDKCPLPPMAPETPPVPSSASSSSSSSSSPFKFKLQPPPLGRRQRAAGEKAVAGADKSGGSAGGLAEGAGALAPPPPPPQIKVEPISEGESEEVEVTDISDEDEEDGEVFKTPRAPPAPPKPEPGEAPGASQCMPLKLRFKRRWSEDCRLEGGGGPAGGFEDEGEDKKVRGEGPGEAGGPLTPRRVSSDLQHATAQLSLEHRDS
# Summary of the method: as §1
# [12] = molecular target: T7, ETV3L (Homo sapiens, UniProt Q6ZN32 1-361); conditions: protein: recombinant; tags: N-terminal GST; dsDNA, one strand shown
# T7 sequence: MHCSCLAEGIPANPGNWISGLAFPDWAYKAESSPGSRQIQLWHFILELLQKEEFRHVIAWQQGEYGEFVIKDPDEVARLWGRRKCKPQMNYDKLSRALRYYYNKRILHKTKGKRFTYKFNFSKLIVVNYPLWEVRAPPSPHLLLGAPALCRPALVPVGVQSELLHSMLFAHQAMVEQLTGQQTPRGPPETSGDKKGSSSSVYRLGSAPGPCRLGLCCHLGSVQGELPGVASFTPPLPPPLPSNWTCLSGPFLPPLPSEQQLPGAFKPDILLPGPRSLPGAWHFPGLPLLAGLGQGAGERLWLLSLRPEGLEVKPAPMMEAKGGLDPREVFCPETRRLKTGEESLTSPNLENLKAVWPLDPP
# Summary of the method: as §1
# [13] = molecular target: T8, ETS2 (Homo sapiens, UniProt P15036 1-469); conditions: protein: recombinant; tags: N-terminal GST; dsDNA, one strand shown
# T8 sequence: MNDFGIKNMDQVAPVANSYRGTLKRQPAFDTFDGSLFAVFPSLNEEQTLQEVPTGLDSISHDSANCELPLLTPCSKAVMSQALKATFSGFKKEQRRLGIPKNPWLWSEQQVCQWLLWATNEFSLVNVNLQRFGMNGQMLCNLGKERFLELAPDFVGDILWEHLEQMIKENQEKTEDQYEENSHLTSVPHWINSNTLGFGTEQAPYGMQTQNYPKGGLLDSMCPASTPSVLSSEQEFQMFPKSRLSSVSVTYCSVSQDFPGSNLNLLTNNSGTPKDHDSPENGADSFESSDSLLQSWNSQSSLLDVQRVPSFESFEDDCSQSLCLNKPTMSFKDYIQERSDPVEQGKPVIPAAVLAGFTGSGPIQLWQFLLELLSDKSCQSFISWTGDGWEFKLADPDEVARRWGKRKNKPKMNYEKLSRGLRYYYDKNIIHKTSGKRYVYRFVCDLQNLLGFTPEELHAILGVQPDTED
# Summary of the method: as §1
# [14] = molecular target: T9, SPDEF (Homo sapiens, UniProt O95238 1-335); conditions: protein: recombinant; tags: N-terminal GST; dsDNA, one strand shown
# T9 sequence: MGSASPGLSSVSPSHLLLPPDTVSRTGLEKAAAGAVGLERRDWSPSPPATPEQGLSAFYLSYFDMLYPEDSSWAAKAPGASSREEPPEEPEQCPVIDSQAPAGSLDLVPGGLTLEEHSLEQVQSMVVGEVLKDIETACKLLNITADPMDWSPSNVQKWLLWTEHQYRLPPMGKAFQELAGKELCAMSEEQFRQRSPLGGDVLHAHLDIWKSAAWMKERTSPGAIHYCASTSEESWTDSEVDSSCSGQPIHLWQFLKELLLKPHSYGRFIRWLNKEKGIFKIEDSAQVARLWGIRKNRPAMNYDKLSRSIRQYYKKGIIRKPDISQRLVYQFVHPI
# Summary of the method: as §1
# [15] = molecular target: T10, ETV7 (Homo sapiens, UniProt Q9Y603 1-341); conditions: protein: recombinant; tags: N-terminal GST; dsDNA, one strand shown
# T10 sequence: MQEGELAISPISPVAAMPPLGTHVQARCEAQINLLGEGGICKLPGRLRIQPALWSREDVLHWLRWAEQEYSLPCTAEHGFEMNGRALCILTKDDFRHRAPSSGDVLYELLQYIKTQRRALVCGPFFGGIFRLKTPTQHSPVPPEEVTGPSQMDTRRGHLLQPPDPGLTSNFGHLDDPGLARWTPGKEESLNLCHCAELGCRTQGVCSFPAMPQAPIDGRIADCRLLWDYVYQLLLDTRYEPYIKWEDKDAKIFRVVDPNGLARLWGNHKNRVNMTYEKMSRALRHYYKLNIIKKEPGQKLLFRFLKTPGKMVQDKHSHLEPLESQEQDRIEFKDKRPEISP
# Summary of the method: as §1
# [16] = molecular target: T11, ELF5 (Homo sapiens, UniProt Q9UKW6-2 1-255); conditions: protein: recombinant; tags: N-terminal GST; dsDNA, one strand shown
# T11 sequence: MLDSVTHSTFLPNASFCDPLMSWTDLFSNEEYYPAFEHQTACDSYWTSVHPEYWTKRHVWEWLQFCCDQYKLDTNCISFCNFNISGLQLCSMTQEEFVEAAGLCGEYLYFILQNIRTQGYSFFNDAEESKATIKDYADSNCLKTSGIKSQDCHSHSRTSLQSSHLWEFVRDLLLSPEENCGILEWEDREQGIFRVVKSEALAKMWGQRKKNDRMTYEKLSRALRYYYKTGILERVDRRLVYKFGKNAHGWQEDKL
# Summary of the method: as §1
# [17] = molecular target: T12, ETV3 (Homo sapiens, UniProt P41162-2 1-143); conditions: protein: recombinant; tags: N-terminal GST; dsDNA, one strand shown
# T12 sequence: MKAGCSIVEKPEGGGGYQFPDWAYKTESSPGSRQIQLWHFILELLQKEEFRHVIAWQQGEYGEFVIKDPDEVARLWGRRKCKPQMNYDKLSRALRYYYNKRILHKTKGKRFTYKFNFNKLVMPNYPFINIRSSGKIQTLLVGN
# Summary of the method: as §1
# [18] = molecular target: ETV6 (Homo sapiens, UniProt P41212 1-452); conditions: protein: recombinant; tags: N-terminal GST; dsDNA, one strand shown
# ETV6, sequence (P41212 whole entry): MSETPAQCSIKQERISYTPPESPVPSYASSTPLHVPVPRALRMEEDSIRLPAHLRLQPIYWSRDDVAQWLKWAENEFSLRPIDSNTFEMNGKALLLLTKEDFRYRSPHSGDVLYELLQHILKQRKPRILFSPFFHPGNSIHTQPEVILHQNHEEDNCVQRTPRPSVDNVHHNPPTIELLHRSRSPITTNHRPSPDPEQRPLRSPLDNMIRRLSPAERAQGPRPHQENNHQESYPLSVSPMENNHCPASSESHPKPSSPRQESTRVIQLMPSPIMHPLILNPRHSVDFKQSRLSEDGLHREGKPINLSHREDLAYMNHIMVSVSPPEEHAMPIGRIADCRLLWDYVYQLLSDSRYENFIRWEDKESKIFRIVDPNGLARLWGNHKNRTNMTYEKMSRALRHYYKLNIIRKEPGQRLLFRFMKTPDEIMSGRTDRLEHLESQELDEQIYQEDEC
# Summary of the method: as §1
sequence,measurement,setting,value
CCCGTT,binding signal,[1],"1.13 fold enrichment (6-mer frequency, TF over GST control)"
same,binding signal,[2],"1.21 fold enrichment (6-mer frequency, TF over GST control)"
same,binding signal,[3],"1.03 fold enrichment (6-mer frequency, TF over GST control)"
same,binding signal,[4],"1.07 fold enrichment (6-mer frequency, TF over GST control)"
same,binding signal,[5],"1.15 fold enrichment (6-mer frequency, TF over GST control)"
same,binding signal,[6],"1.06 fold enrichment (6-mer frequency, TF over GST control)"
same,binding signal,[7],"1.18 fold enrichment (6-mer frequency, TF over GST control)"
same,binding signal,[8],"1.26 fold enrichment (6-mer frequency, TF over GST control)"
same,binding signal,[9],"1.02 fold enrichment (6-mer frequency, TF over GST control)"
same,binding signal,[10],"1.03 fold enrichment (6-mer frequency, TF over GST control)"
same,binding signal,[11],"1.13 fold enrichment (6-mer frequency, TF over GST control)"
same,binding signal,[12],"1.19 fold enrichment (6-mer frequency, TF over GST control)"
same,binding signal,[13],"1.1 fold enrichment (6-mer frequency, TF over GST control)"
same,binding signal,[14],"1.2 fold enrichment (6-mer frequency, TF over GST control)"
same,binding signal,[15],"1.19 fold enrichment (6-mer frequency, TF over GST control)"
same,binding signal,[16],"1.27 fold enrichment (6-mer frequency, TF over GST control)"
same,binding signal,[17],"1.17 fold enrichment (6-mer frequency, TF over GST control)"
same,binding signal,[18],"1.16 fold enrichment (6-mer frequency, TF over GST control)"
